Measured values as given in PubChem BioAssay (Tox21).
Records with an inconclusive call do not appear. Where a call stands in place of a potency, no number is given. Activity calls are given as the source filed them. Calls come from the whole dose curve; as a rule, active = well fitted activation curve with a large enough effect in the repeat runs; inconclusive = weak or mixed curves; inactive = no such curve, though single readings can be large or run the other way.

The compounds below were run against Aryl hydrocarbon receptor (Homo sapiens) (UniProt P35869) (assay: qHTS assay to identify small molecule that activate the aryl hydrocarbon receptor (AhR) signaling pathway (AID 743085;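 note: HG2L7.5c1 human HepG2 liver cells with stably integrated DRE-driven firefly reporter; nearly all actives have a fitted effect of over 15% in size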)). Settings: HepG2 AhR-luc (HG2L7.5c1), luciferase, 24 h; series mostly up to 70.3 µM.
Sequence of Aryl hydrocarbon receptor (Homo sapiens) (P35869 whole entry, looked up): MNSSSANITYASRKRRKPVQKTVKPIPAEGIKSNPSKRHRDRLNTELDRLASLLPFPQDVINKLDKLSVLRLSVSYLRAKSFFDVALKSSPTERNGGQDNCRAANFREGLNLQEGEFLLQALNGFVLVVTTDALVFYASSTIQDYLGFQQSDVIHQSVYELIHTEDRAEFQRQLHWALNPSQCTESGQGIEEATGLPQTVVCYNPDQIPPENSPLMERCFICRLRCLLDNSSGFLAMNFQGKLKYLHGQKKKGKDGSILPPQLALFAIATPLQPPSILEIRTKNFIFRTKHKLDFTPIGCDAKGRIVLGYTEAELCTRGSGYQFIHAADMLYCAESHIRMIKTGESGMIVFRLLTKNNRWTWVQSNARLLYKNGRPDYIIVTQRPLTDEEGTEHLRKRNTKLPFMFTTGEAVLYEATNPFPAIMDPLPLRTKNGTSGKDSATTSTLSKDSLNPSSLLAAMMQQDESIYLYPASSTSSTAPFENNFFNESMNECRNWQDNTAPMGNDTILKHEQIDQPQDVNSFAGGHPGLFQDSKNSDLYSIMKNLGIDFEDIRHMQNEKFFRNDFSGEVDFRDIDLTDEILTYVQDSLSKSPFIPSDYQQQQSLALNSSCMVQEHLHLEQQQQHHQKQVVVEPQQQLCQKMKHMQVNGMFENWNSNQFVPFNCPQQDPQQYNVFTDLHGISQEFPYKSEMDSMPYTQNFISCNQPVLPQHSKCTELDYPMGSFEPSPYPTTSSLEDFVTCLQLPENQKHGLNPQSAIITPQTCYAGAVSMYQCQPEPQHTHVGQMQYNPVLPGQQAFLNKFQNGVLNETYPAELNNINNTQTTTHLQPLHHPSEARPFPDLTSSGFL
Method in brief: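 Measured in HG2L7.5c1 cells: CellTiter-Fluor signal (30 min incubation, 37C) for viability, then luciferase luminescence (30 min, room temperature). Compound contact time was 24 h at 37C, following a 5 h pre-incubation.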
`CC[C@H]1OC(=O)[C@H](C)C(=O)[C@H](C)[C@@H](O[C@@H]2O[C@H](C)C[C@H](N(C)C)[C@H]2O)[C@](C)(OC)C[C@@H](C)C(=O)[C@H](C)[C@H]2N(CCCCn3cnc(-c4cccnc4)c3)C(=O)O[C@]12C` was tested, and the Potency was “inactive”.
`CCCCCCCC/C=C\CCCCCCCC(=O)N(CCO)CCO` was tested, and the Potency was “inactive”.
For `CC1(C)S[C@@H]2[C@H](NC(=O)[C@H](N)c3ccc(O)cc3)C(=O)N2[C@H]1C(=O)O`, the Potency was “inactive”.
`CC[C@@]1([C@@H]2O[C@@H]([C@H]3O[C@@](O)(CO)[C@H](C)C[C@@H]3C)C[C@@H]2C)CC[C@H]([C@]2(C)CC[C@]3(C[C@H](O)[C@@H](C)[C@@H]([C@@H](C)[C@@H](OC)[C@H](C)C(=O)O)O3)O2)O1` (stereo in doubt) was tested, and the Potency was “inactive”.
`CO/N=C(\C(=O)N[C@@H]1C(=O)N2C(C(=O)[O-])=C(C[n+]3cccc4c3CCC4)CS[C@H]12)c1csc(N)n1` was tested, and the Potency was “inactive”.
For `FC(F)(F)C(F)(F)C(F)(F)C(F)(F)C(F)(F)F`, the Potency was “inactive”.
For `O=C(O)C[C@H](O)C[C@H](O)/C=C/c1c(C2CC2)nc2ccccc2c1-c1ccc(F)cc1`, the Potency was “inactive”.
For `CCN(CC)CC#CCOC(=O)C(O)(c1ccccc1)C1CCCCC1` (stereo unspecified), the Potency was “inactive”.
In the case of `C[N+](C)(C)CCOP(=O)(O)OP(=O)([O-])OC[C@H]1O[C@@H](n2ccc(N)nc2=O)[C@H](O)[C@@H]1O`, the Potency is reported as “inactive”.
`CC1(C)C[C@@H]1C(=O)N/C(=C\CCCCSC[C@H](N)C(=O)O)C(=O)O` was tested, and the Potency was “inactive”.
For `CCOc1cc(CC(=O)N[C@@H](CC(C)C)c2ccccc2N2CCCCC2)ccc1C(=O)O`, the Potency was “inactive”.
